NS1 function inh: qHTS Assay for Inhibitors of Influenza NS1 Protein Function | Potency, µM (highest dose often 46.1 µM), inactives show top-dose activity, positive = more growth | hit rate 0.4% among 270,000; also: actives are rising curves; nearly all actives have a fitted effect of over 50% in size
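Read-out: OD600 growth recovery of NS1-expressing budding yeast. Cells grown overnight at 30C in -URA glucose medium, washed, resuspended and diluted 1:100 in 2% galactose assay medium, pH 6.0. Same strain lacking NS1 served as positive control.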
Pf growth 96h: Primary qHTS for delayed death inhibitors of the malarial parasite plastid, 96 hour incubation; hit rate 6.9% among 320,000; Potency, µM (top dose mostly 28.7 µM), without a hit: at the highest dose activity change, negative = inhibition, usual class: inhibitors; P. falciparum luciferase reporter growth, 96 h; active = well fitted inhibition curve with a large enough effect; inconclusive = small, poorly fitted or top-dose-only effect, or another doubt; inactive = no such curve, though single readings can be large or run the other way; also: % is scaled to controls: 0 for no effect and ±100 for the full control effect
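Infected RBCs, 2% Hct / 0.05% parasitemia final; luciferase-reporter P. falciparum; cpd 96 h, 37 C, 5% CO2; luciferase detection reagent; luminescence.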
Pf growth 48h: Primary qHTS for delayed death inhibitors of the malarial parasite plastid, 48 hour incubation | P. falciparum luciferase growth in erythrocytes, 48 h | Potency, µM (highest dose often 28.7 µM), for the others: top-dose activity change, negative = inhibition, most hits filed as inhibitors | hit rate 5.9% among 310,000 | AID 504832, 2011; active = well fitted inhibition curve with a large enough effect; inconclusive = small, poorly fitted or top-dose-only effect, or another doubt; inactive = no such curve, though single readings can be large or run the other way; also: % is scaled to controls: 0 for no effect and ±100 for the full control effect
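Compounds are pin-transferred into medium, infected erythrocytes (2% hematocrit, 0.1% parasitemia final) are added, and plates sit one parasite generation at 37 C in 5% CO2. Detection reagent is then added and luminescence measured.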
SARS PLP yeast: qHTS of Yeast-based Assay for SARS-CoV PLP; S. cerevisiae expressing SARS-CoV PLpro, growth rescue; hit rate 0.19% among 330,000; Potency, µM (titrated, usually from 32.9 µM), without a hit: top-dose activity, positive = growth rescue, most hits filed as activators; AID 485353, 2010; also: 0% is about no effect; nearly all actives have a fitted effect of over 55% in size
RE007 growth inh: qHTS Assay for Inhibitors of the HIV-1 protein Vpr; S. pombe RE007 Vpr strain, BacTiter-Glo ATP luminescence, 24 h; Potency, µM (highest dose often 92.2 µM), for inactives: at the top dose activity change, negative = less growth, most hits filed as inhibitors; hit rate 0.21% among 360,000; AID 651644, 2012; active = well fitted falling curve with a large enough effect; inconclusive = small, poorly fitted or top-dose-only effect; inactive = no such curve, though single readings can be large or run the other way; also: % is scaled to controls: 0 for no effect and ±100 for the full control effect; nearly all actives have a fitted effect of over 50% in size
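Fission yeast RE007 carrying one integrated HIV-1 vpr copy, seeded at OD 0.01 in PMG+AL medium with 23 nL pinned compound. Grown 24 h at 30 degrees; viability read by BacTiter-Glo luminescence after 5 min.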
Starred values were filed as active, the others as inactive; [ ] = remark or other dose. Sampled rows, rich in hits. Any-hit rate of the full collection: about 9.5%. Unless noted, calls follow the shape of the full dose curve. Potency is read from the fitted curve at half-maximal effect.

How did Cc1nonc1NC(=O)N1CCCC1 do in these assays?
NS1 function inh: -7%; Pf growth 96h: 48%; Pf growth 48h: 19%; SARS PLP yeast: -1%; RE007 growth inh: 3%

What do the screens show for `Cc1ccc(S(=O)(=O)N2CCOCC2)c2nsnc12`?
NS1 function inh: 1%; Pf growth 96h: 31%; SARS PLP yeast: 12%; RE007 growth inh: -4%

How did C=CCN(c1cccc(C(F)(F)F)c1)S(=O)(=O)c1cccc(C(=O)OCC(=O)NC(N)=O)c1 do in these assays?
NS1 function inh: 19%; Pf growth 96h: inconclusive; Pf growth 48h: -26%; SARS PLP yeast: 12%; RE007 growth inh: 4%

Results for COc1ccc(S(=O)(=O)N2c3ccccc3OCC2c2ccccc2)cc1 (stereo not drawn) ?
NS1 function inh: 6%; Pf growth 96h: inconclusive; Pf growth 48h: 13µM*; SARS PLP yeast: 1%; RE007 growth inh: 3%

How did CC(C)C1OC(c2cccc(NC(=O)c3cccs3)c2)OCC1(C)C (stereo not drawn) do in these assays?
Pf growth 96h: inconclusive; Pf growth 48h: 1.9µM*; SARS PLP yeast: -7%; RE007 growth inh: 4%

How did Cc1csc(NC(=O)CCc2c(C)nc3cc(-c4ccc(Cl)cc4)nn3c2C)n1 do in these assays?
NS1 function inh: 7%; Pf growth 96h: 15µM*; Pf growth 48h: inconclusive; SARS PLP yeast: -8%; RE007 growth inh: 1%

What do the screens show for `COc1ccc(OC)c(NC(=O)CSc2nncc(=O)n2N)c1`?
NS1 function inh: -3%; Pf growth 96h: 34%; Pf growth 48h: -4%; SARS PLP yeast: 4%; RE007 growth inh: -1%

Results for O=C1/C(=C\c2cc([N+](=O)[O-])ccc2O)SC(=S)N1Cc1ccc(Cl)cc1 ?
NS1 function inh: -52%; Pf growth 96h: 16%; Pf growth 48h: inconclusive; SARS PLP yeast: -8%; RE007 growth inh: 40µM*

What do the screens show for `CCN(c1ccccc1)S(=O)(=O)c1ccc(OC)c(NC(=O)c2ccc(=O)[nH]c2)c1`?
SARS PLP yeast: -4%; RE007 growth inh: 5%

Results for COc1cc2nc(CN3CCN(S(=O)(=O)c4ccc(C)c(C)c4)CC3)[nH]c(=O)c2cc1OC ?
Pf growth 96h: inconclusive; Pf growth 48h: 9.3µM*; SARS PLP yeast: 1%; RE007 growth inh: 47%

What do the screens show for `O=S(=O)(Cc1ccccc1)Cc1cnc(Cl)s1`?
NS1 function inh: -2%; Pf growth 96h: 0%; Pf growth 48h: -7%; SARS PLP yeast: 5%; RE007 growth inh: 19%

How did COc1ccc2c(c1)C(=O)[C@@H](O)[C@H](c1ccc(OC)c(Br)c1)O2 do in these assays?
NS1 function inh: 12%; Pf growth 96h: 3.3µM*; Pf growth 48h: 3.7µM*; SARS PLP yeast: -10%; RE007 growth inh: -9%

What do the screens show for `CC(C)NC(=O)Nc1ccc2c(c1)C(=O)N([C@@H](C)CO)C[C@H](C)[C@H](CN(C)S(=O)(=O)c1ccccc1)OCCCC[C@H](C)O2`?
RE007 growth inh: 1%

Results for COc1cc(-c2cc(C(=O)Nc3c(Cl)cc(Cl)cc3Cl)c3ccccc3n2)cc(OC)c1OC ?
NS1 function inh: 15%; Pf growth 96h: inconclusive; Pf growth 48h: 13µM*; SARS PLP yeast: 12%; RE007 growth inh: 12%

What do the screens show for `Cc1cccn2c(CN3CCNC(=O)CC3)c(C(=O)N(C)CCc3ccccc3)nc12`?
NS1 function inh: 5%; Pf growth 96h: 1.9µM*; Pf growth 48h: 10%; SARS PLP yeast: -1%; RE007 growth inh: 23%

What do the screens show for `CCC(=O)NC(c1ccccc1)c1c(OC(C)=O)ccc2ccccc12` (stereo not drawn)?
NS1 function inh: 0%; Pf growth 96h: 10µM*; Pf growth 48h: inconclusive; SARS PLP yeast: -1%; RE007 growth inh: -4%

What do the screens show for `Cc1ccc(OCc2nnc(SCC(=O)c3ccccc3)n2-c2ccccc2)cc1`?
NS1 function inh: 15%; Pf growth 96h: -60%; Pf growth 48h: 13µM*; SARS PLP yeast: -3%; RE007 growth inh: -12%

What do the screens show for `Cn1ccc(C(=O)Oc2ccc(C(=O)Nc3ccc(F)cc3F)cc2)n1`?
Pf growth 96h: 9%; Pf growth 48h: inactive; SARS PLP yeast: -3%; RE007 growth inh: 0%

How did CC(=O)c1cccc(NC(=O)NNC(=O)CCC(=O)Nc2ccc(C)c(C)c2)c1 do in these assays?
Pf growth 96h: 20%; Pf growth 48h: -4%; SARS PLP yeast: 3%; RE007 growth inh: 0%

Results for Cc1c(CCN)ccc2c1[nH]c1ccccc12 ?
NS1 function inh: 3%; Pf growth 96h: inconclusive; Pf growth 48h: 10µM*; SARS PLP yeast: -2%; RE007 growth inh: -16%

What do the screens show for `c1ccc(-c2ccccc2OCCN2CCCC2)cc1`?
NS1 function inh: 18%; Pf growth 96h: 13µM*; Pf growth 48h: 6%; SARS PLP yeast: -2%; RE007 growth inh: 1%

What do the screens show for `Cc1ccc(S(=O)(=O)Nc2nc(C)c(C(=O)NNS(=O)(=O)c3cc(C)ccc3C)s2)cc1`?
NS1 function inh: 20%; Pf growth 96h: -6%; Pf growth 48h: -19%; SARS PLP yeast: 0%; RE007 growth inh: -8%

How did COc1ccccc1C1CCCN1Cc1nc(-c2cc3c(cc2Cl)OCO3)oc1C (stereo not drawn) do in these assays?
NS1 function inh: 6%; Pf growth 96h: -13%; Pf growth 48h: 9.3µM*; SARS PLP yeast: -2%; RE007 growth inh: -20%

What do the screens show for `O=C(NCc1ccc(Cl)cc1)c1cc2ccccc2oc1=O`?
NS1 function inh: 6%; Pf growth 96h: 5.2µM*; Pf growth 48h: -5%; SARS PLP yeast: 2%; RE007 growth inh: 1%
